This excerpt belongs to a sample that is enriched for hits.
Dicer inh: blocks human Dicer maturation of pre-miR-21; Q9UPY3; z-score at 25 µM; hit rate 6% among 47,000; cat-ELCCA pre-miR-21 Dicer processing, chemiluminescence; active compounds read high; in the data active means z-score above about 3, passing the limit was not always enough;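 further: plate controls were vehicle for no effect and no enzyme for full effect; higher signal means more uncleaved substrate so more Dicer inhibition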
Target sequence (Q9UPY3 whole entry, looked up): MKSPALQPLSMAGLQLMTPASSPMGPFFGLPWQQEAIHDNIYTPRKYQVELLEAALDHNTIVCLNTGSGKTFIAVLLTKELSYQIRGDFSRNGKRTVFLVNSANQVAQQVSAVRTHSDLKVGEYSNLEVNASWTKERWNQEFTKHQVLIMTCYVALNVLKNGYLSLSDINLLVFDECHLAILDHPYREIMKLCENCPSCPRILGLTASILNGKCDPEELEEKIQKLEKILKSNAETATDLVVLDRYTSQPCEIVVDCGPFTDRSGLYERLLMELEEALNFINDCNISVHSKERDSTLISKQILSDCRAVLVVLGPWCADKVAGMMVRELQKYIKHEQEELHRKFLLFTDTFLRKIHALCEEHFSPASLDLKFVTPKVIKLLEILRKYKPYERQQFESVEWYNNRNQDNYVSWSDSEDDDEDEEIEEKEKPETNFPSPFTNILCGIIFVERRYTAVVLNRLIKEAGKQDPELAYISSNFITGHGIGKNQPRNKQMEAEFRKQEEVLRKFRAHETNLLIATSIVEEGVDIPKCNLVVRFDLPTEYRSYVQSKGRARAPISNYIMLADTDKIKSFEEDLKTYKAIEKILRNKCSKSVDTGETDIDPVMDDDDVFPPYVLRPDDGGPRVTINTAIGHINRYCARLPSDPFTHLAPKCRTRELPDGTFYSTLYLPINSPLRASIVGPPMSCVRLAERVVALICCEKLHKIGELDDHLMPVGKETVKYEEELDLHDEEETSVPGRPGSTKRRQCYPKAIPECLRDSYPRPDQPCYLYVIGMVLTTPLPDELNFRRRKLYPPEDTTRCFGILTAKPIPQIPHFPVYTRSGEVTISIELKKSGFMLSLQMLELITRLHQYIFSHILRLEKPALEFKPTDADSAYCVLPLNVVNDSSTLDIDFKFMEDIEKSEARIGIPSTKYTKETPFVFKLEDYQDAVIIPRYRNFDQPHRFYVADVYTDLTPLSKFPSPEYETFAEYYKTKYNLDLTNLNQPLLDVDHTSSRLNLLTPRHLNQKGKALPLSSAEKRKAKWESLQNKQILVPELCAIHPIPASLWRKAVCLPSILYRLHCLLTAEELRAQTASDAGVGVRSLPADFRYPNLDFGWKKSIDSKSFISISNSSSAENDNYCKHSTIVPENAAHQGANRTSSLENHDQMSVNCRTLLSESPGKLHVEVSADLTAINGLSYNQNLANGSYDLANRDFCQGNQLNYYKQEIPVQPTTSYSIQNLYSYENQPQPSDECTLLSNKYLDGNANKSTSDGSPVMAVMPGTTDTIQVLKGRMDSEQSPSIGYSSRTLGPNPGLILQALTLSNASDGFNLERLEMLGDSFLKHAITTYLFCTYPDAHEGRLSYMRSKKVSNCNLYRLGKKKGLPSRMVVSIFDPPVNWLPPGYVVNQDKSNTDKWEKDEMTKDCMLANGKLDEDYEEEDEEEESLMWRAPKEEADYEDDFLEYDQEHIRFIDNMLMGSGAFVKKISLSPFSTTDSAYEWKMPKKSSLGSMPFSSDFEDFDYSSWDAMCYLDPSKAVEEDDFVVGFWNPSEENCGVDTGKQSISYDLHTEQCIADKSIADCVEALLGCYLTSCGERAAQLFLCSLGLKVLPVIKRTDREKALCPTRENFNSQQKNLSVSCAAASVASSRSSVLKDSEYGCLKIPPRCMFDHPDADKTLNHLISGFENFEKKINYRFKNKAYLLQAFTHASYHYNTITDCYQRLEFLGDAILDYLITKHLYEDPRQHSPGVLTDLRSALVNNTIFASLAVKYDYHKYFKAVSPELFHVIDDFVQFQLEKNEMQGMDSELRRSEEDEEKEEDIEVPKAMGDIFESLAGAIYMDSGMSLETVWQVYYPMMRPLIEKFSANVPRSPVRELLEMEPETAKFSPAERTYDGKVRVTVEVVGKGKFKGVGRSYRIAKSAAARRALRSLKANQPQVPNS
The depositor's hits bear a star.

SMILES	Dicer inh
CCOC(=O)c1cc(CSc2n[nH]c(=O)n2-c2ccccc2)on1	-0.14
Cc1onc(-c2ccccc2)c1C(=O)N1CCNCC1	0.56
COC(=O)c1ccc(S(=O)(=O)N2CCN(c3ccc(C(F)(F)F)cn3)CC2)n1C	0.55
CC(C)NC(=O)O/N=C(\N)Cc1cccc2ccccc12	1.2
COc1ccc(C2Oc3ccccc3C3CC(c4ccccc4O)=NN32)c(OC)c1 (configuration not stated)	5.6
CCCc1c(SC(=O)N(C)C)ccc2c(C)cc(=O)oc12	-0.37
O=S(=O)(c1ccc(Cl)cc1)c1ccc(N=Cc2ccccc2O)cc1Cl	1.5
CCOC(=O)c1c(C)n(-c2ccccc2)c2cc(Br)c(O)cc12	3.7*
CN1CCc2c(sc3c2C(=O)NC(/C=C\c2ccccc2)N3)C1 (configuration not stated)	1.4
COc1cc(C)nc(NC(=O)Nc2sc(=S)n(C)c2C)n1	1.3
O=C(O)CCS(=O)c1ccccc1C(=O)O (configuration not stated)	0.19
Nc1ccc(-c2nc3ccc(N)cc3s2)cc1	2.3
O=C(NCc1ccc(F)cc1)c1nn2c(c1Cl)NC(c1ccco1)CC2C(F)(F)F (configuration not stated)	5.1*
CCc1nc2nc(CSc3ccc(C)cc3)cc(=O)n2[nH]1	1.3
O=c1ccc2c(-c3ccccc3)c3ccc(O)cc3oc-2c1	3.1*
CN(C)c1ccc(C(O)c2nc3ccccc3n2Cc2ccccc2)cc1 (configuration not stated)	-0.3
COc1ccccc1C1C(C#N)=C2N=C(N)c3ccccc3N2C2=C1C(=O)CC(C)(C)C2 (configuration not stated)	5*
Cc1ccc2nc(-c3sc4ccccc4c3C)cn2c1	-3.5
N#Cc1ncc(C(F)(F)F)cc1Oc1ccc(Cl)cc1	1.5
Cc1ccc(S(=O)(=O)NC(=O)Oc2ccc(Oc3ccc(C(F)(F)F)cn3)cc2)cc1	-0.86
c1ccc2c(c1)NC(c1ccc3c(c1)OCCO3)n1cccc1-2 (configuration not stated)	2.6
Cc1ccc(C(=O)CC(=O)c2ccc(Cl)cc2)c(O)c1	4.4*
Cn1c(-c2cccc(Br)c2)cnc1NCc1ccccc1	3.8*
Cc1[nH]c2[nH]n(-c3ccccc3)c(=O)c2c(=O)c1Cc1cccc(Cl)c1	-1.9
CCN(CC)C(=O)Cn1cc(C(=O)c2cccs2)c2ccccc21	1
SMILES	Dicer inh
COC(=O)c1ccc2cc(C(=O)O)ccc2c1	5.4*
CC1CCc2sc3ncnc(N4CCN(CCO)CC4)c3c2C1 (configuration not stated)	8.7
CCOC(=O)C(=CNc1ccc(C(=O)OC)o1)C(=O)OCC	0.79
COC(=O)c1coc(=O)c2ccccc12	1.1
NS(=O)(=O)c1ccc(CNS(=O)(=O)Cc2ccccc2)cc1	-0.27
CC1(C)CC(=O)c2c(csc2S(C)(=O)=O)C1	1.7
C=CCN1C(=O)/C(=C\c2ccccc2Cl)N=C1c1ccccc1	-0.82
c1ccc(-c2nnc3sc(-c4ccco4)nn23)cc1	3*
COc1cc(C(F)(F)F)cc(C(F)(F)F)c1C(=O)NCc1cccs1	0.18
CCOc1nc(C)ccc1-c1noc(-c2ccccc2Cl)n1	0.5
CN(NC(=O)c1ccc([N+](=O)[O-])cc1)c1ccc(C(F)(F)F)cc1[N+](=O)[O-]	-0.94
Cc1ccc(S(=O)(=O)NC2=NCN(CCc3ccccc3)CN2)cc1	-1.2
O=C(NCCCO)C(=O)NC1CCCCC1	-0.51
CC1=C(C(=O)OCC(C)C)C(c2ccc3c(c2)OCO3)C2=C(CC(c3ccccc3)CC2=O)N1 (configuration not stated)	0.61
CN1CCN(C(=O)c2cc3n(n2)C(C(F)(F)F)CC(c2ccccc2)N3)CC1 (configuration not stated)	3.2*
C=CCN1C(=O)NC2C1N(S(C)(=O)=O)CCN2S(C)(=O)=O (configuration not stated)	5.8*
OC(CN1CCN(c2nc3ccc(Cl)cc3s2)CC1)Cn1ccc2ccccc21 (configuration not stated)	-0.74
Cc1ccc2nc(-c3ccc(N)cc3)oc2c1	0.3
CCCCCCNC(=O)NC(Cc1ccccc1)C(=O)O (configuration not stated)	-0.67
CC(C)(C)Nc1nc(Cl)nc(Oc2ccc(=O)n(-c3ccccc3)n2)n1	-0.17
CC(C)(C)c1ccc2c(c1)CN(c1cccc(C(=O)O)c1)CO2	-0.89
Brc1cc(Br)c(-c2sc(Br)cc2Br)s1	0.85
COc1ccc2[nH]c(C)c(CN3CCCC3)c(=O)c2c1	0.96
CN(C)c1ccc(CC(C#N)c2ccc(N)cc2)cc1 (configuration not stated)	0.43
S=C(N/N=C/c1ccccc1Cl)NC1CC2CCC1C2 (configuration not stated)	-0.73
SMILES	Dicer inh
CN1c2ccsc2C(=O)/C(=C\Nc2ccccc2Cl)S1(=O)=O	-0.04
Cc1[nH]c2ccccc2c1C1(O)C(=O)N(Cc2ccc3c(c2)OCO3)c2ccccc21 (configuration not stated)	3.9*
CCOc1cc(C2c3c(oc4ccc(C)cc4c3=O)C(=O)N2Cc2ccc(C)cc2)ccc1O (configuration not stated)	0.54
c1ccc2c(c1)CC/C2=N\NC1=NCCN1	-0.03
CC1(C)Cc2nc(N3CCOCC3)c(C#N)cc2CO1	4.2*
COc1ccccc1N1CCN(C(=O)c2cc(C)on2)CC1	-0.05
COc1ccc(-c2noc(-c3cc(C)cc(C)c3)n2)cc1	-0.05
O=C(N/N=C/c1ccc(C(F)(F)F)cc1)Nc1ccc(C(F)(F)F)cc1Cl	-0.19
O=C1CC(c2ccc(Cl)cc2)Sc2nc(-c3ccccc3)nn21 (configuration not stated)	4.1*
CCOC(=O)C(C)Oc1cc(OC(C)C(=O)OCC)c2c(=O)cc(-c3ccccc3)oc2c1 (configuration not stated)	4.1*
Cc1cc2n(n1)C(c1ccsc1)Nc1ccccc1-2 (configuration not stated)	0.04
CC(C)NC(=O)O/N=C(\N)CSc1nccn1C	0.1
Clc1ccc(CSc2nc3ccccc3[nH]2)cc1	-0.16
COC(=O)/C=C(/c1ccccc1)n1cnc2ccccc21	-0.98
CCOC(=O)c1ccc(-n2nc(C)cc2C)cc1	-0.71
O=C(Nc1ccc(Cl)cc1)c1cnn(-c2ccccc2)c1C(F)(F)F	-1.1
CC(C)(C)c1csc(-c2ccc(/C=N/Nc3ccccn3)cc2)n1	0.47
